Compound activity from PubChem.
Compounds with a hit are over-represented: about 1.2% of the library has one in this group of screens.
Tb PFK block – qHTS Assay to Find Inhibitors of T. brucei phosphofructokinase. ATP-dependent 6-phosphofructokinase (Trypanosoma brucei brucei), O15648. T. brucei PFK, ADP-Glo luminescence. Potency, µM (top dose mostly 57.5 µM), actives largely listed as inhibitors. 330,000 tested, 0.17% active; active means well fitted inhibition curve with a large enough effect; inconclusive means small, poorly fitted or top-dose-only effect, or effect the other way; further: nearly all actives have a fitted effect of over 60% in size
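Compounds were pin-transferred as a titration series up to 57 uM into substrate buffer (0.5 mM F6P, 0.1 mM ATP, pH 8.0), then 1.25 nM PFK was added and reactions ran 45 min before ADP-Glo detection.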
KCNH2 3.1 inh – qHTS for Inhibitors of KCHN2 3.1: Mutant qHTS | Potassium voltage-gated channel subfamily H member 2, brain isoform KCNH2 3.1 (human) | activity change, % (tested at about 1.8 µM) | 340,000 tested, 0.95% active | U2OS KCNH2 3.1, thallium flux FluxOr; stronger effect = lower value;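 active means maximum activity change below -70%; inconclusive means maximum activity change from -70% to -50%; inactive means maximum activity change above -50%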;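 further: thallium influx rate constant from kinetic fluorescence after stimulation buffer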
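Thallium flux via FluxOr fluorescence (Red40 quencher, 45 min loading) in U2OS cells virally expressing the KCNH2 3.1 isoform (1.77 x 10^8 /mL virus, overnight at 37 C). Rate constants from 2-min kinetic reads post-stimulation, normalised to positive and negative controls.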
TSG101-PTAP inh – qHTS Assay for Iinhibitors of HIV-1 Budding by Blocking the Interaction of PTAP/TSG101 | Tumor susceptibility gene 101 protein (Homo sapiens), Q99816 | Potency, µM (series often up to 115 µM), usual class: inhibitors | AID 493005, 2010 | Fluorescence polarization, FITC-PTAP peptide / Tsg101 binding | 340,000 tested, under 10 active; active means well fitted inhibition curve with a large enough effect in the main read-out, with a control signal flat, not every such curve was filed as active; inconclusive means small, poorly fitted or top-dose-only effect, or effect the other way, or a change in a side signal; inactive means no such curve, though single readings can be large or run the other way
Target sequence (Q99816 whole entry, looked up): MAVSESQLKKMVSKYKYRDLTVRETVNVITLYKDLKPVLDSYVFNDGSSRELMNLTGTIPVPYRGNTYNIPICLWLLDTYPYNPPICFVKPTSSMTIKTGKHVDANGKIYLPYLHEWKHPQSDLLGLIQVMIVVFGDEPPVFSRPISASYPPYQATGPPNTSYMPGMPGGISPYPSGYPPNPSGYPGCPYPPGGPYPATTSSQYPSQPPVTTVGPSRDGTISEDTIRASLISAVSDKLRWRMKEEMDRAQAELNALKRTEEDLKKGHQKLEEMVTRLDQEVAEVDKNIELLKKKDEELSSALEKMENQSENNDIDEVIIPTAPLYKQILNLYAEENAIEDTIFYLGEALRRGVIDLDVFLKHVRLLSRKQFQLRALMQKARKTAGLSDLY
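Tsg101 binding domain (10 uM final) was mixed with compound and a FITC-labeled PTAP peptide (50 nM final) in HEPES pH 7.5 buffer with NaCl, Tween 20, EDTA and TCEP; fluorescence polarization was read after 20 min at r.t.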
KCNH2 WT inh – qHTS for Inhibitors of KCHN2 3.1: Wildtype qHTS; AID 720551, 2013; 340,000 tested, 0.37% active; activity change, % at 1.84 µM; U2OS, BacMam KCNH2, thallium flux FluxOr; stronger effect = lower value;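 active means maximum activity change below -70%; inconclusive means maximum activity change between -70% and -50%; inactive means maximum activity change above -50%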
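U2OS cells were transduced with wild-type KCNH2 virus (2.03 x 10^8 / mL) for 4 h at room temperature, then cultured overnight at 37 C. Thallium flux was read with FluxOr dye. Rate constants were normalized to DMSO controls.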
Numbers stand for hits; - = inactive; ? = inconclusive; . = no result given.

SMILES | Tb PFK block | KCNH2 3.1 inh | TSG101-PTAP inh | KCNH2 WT inh
COc1ccc(C(=O)NC2CC2)cc1OC1CCN(Cc2ccc(F)cc2Cl)CC1 | . | -93 | - | -75
COc1ccc(OC)c(N(CCN2C(=O)c3ccccc3C2=O)C(=O)C2CCC(=O)C2C)c1 (stereo not drawn) | . | - | . | -
COc1ccc(NC(=O)COc2ccc(/C=N/NC(=O)c3cccnc3)cc2OC)cc1 | - | - | - | -
Cc1cc(=O)c(C(=O)Nc2cccc(C(=O)NC3CC3)c2)nn1-c1ccccc1 | . | - | . | -
COCCNC(=O)C(c1ccc(F)cc1)N(C(=O)CCC(=O)Nc1nccs1)c1ccc(C)cc1 (stereo not drawn) | - | - | - | -
COc1ccc(N2CCN(c3ncnc4scc(-c5ccc(F)cc5)c34)CC2)cc1 | - | - | - | -
CCCNC(=O)C(Cc1ccccc1C)NC(=O)c1ccc(C#N)cc1 (stereo not drawn) | - | - | - | -
Brc1ccc(CN2CCSCC2)cc1 | - | -173.6 | - | -
COc1ccc2oc(=O)cc(CN3CCN(Cc4ccccc4)CC3)c2c1 | . | - | . | -
CCCCCn1c(N2CCN(Cc3ccccc3)CC2)nc2c1c(=O)[nH]c(=O)n2C | - | -74.9 | - | ?
COc1cccc2cc(C(=O)C3=C(O)C(=O)N(c4cc(C)on4)C3c3cccs3)oc12 (stereo not drawn) | - | - | - | -
COc1ccc(CCn2c(=N)c(C(=O)NCC3CCCO3)cc3c(=O)n4ccccc4nc32)cc1 (stereo not drawn) | - | -86 | - | ?
Oc1ccc(CNc2ccc(C(F)(F)F)cc2Cl)c2cccnc12 | - | . | . | .
CCOC(=O)C1(CCOc2ccccc2)CCN(Cc2cc(OC)c(O)c(OC)c2)CC1 | - | -77 | - | -
CC1(c2ccc3ccccc3c2)CCC(=O)O1 (stereo not drawn) | . | - | - | -105
CCOC(=O)/C(=C/Nc1ccc(F)cc1)[N+](=O)[O-] | - | - | - | -
O=C(C1=C[C@@H](c2ccc3c(c2)OCO3)C[C@@H](OCCCCO)O1)N1CCOCC1 | - | - | - | -
C/C(=N\Nc1ccc(S(=O)(=O)N2CCCCC2)cn1)c1cccc(Br)c1 | - | - | - | -
N/C(=N\N=C/c1ccc(F)cc1)N/N=C\c1ccc(F)cc1 | - | -72.9 | - | -
CCOc1cc(/C=C(\CC(=O)O)c2nc3ccccc3s2)ccc1OCC(=O)Nc1cccc(C(F)(F)F)c1 | . | - | - | -258
NS(=O)(=O)c1ccc(N=Nc2c(-c3ccccc3)[nH]n(-c3nc(-c4ccccc4)cs3)c2=O)cc1 | - | -84.2 | - | -
CC(C)CCN1CCC[C@]2(N[C@H](c3ccc(C(F)(F)F)cc3)[C@@H]3C(=O)N(Cc4ccccc4)C(=O)[C@@H]32)C1=O | . | - | . | -
O=C(/C=C/c1ccco1)Nc1cccc(S(=O)(=O)N2CCOCC2)c1 | - | - | - | -107
CN(C)C1=NCCN1CCC1CCCC1 | - | -109 | - | -
O=C(NC1CCN(Cc2ccc(Cl)cc2Cl)CC1)c1ccccc1 | - | -84 | - | -
SMILES | Tb PFK block | KCNH2 3.1 inh | TSG101-PTAP inh | KCNH2 WT inh
O=C(/C=C/c1cccs1)c1ccc(NC(=O)c2ccccc2F)cc1 | - | - | - | -
CC(c1ccccc1)N1CC(C(=O)N2CCCC(C(N)=O)C2)CC1=O (stereo not drawn) | - | - | - | -
COc1ccc(Cl)cc1C(=O)Nc1ccccc1N1CCN(C(=O)C(C)C)CC1 | - | - | - | -90
N=c1c(C(=O)NCC2CCCO2)cc2c(=O)n3ccccc3nc2n1Cc1ccccc1 (stereo not drawn) | - | - | - | -
CCOC(=O)C1(Cc2cccc(OC)c2)CCN(CCO)CC1 | - | - | - | -
CN1c2ccccc2C(O)=C(C(=S)Nc2ccc(F)c(Cl)c2)S1(=O)=O | - | - | - | -255
Cc1cc(C)cc(NC(=O)c2cc(S(=O)(=O)N3CCCC3)cn2C)c1 | - | -107 | - | -
Cc1nc2n(n1)C(O)c1cc([N+](=O)[O-])ccc1S2 (stereo not drawn) | - | . | . | .
CCOC(=O)C1(Cc2ccc(Cl)cc2)CCN(CCCn2cccn2)CC1 | - | -119 | - | -
S=c1[nH]cnc2scc(-c3ccc(Br)cc3)c12 | - | - | - | -84
CCOC(=O)c1c(N)nn(C(C)=O)c1-c1ccccc1 | - | -72.5 | - | -
CN1CCN(c2nc(-c3ccc(Cl)cc3Cl)nc3ccccc23)CC1 | - | -124 | - | -
CC(=O)N1CCN(c2nc3ccc([N+](=O)[O-])cc3s2)CC1 | - | - | - | -
